# Measurements taken from PubChem BioAssay.
# Where “and” joins values, the source holds several entries; their conditions need not be identical. Equal entries are not always repeated. Results filed as inconclusive are left out. For some of these results: Entries with a potency or affinity are not part of this list. Calls of active or inactive are those of the source.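 How the source made its calls, unless noted: active means z-score of at least 1.8 in each of two replicates, scored against plate mean and spread of sample wells; inactive means the rest.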
# Tests used:
# [1] = antimalarial activity against Dd2 strain (AID 2302;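 active means growth inhibition above 50% at the single 2 µM test dose, taken to imply half-maximal potency below 2 µM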;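 further: 0% = DMSO untreated growth and 100% = chloroquine plus artemisinin killed control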); conditions: P. falciparum Dd2 in RBCs, LDH growth readout, 72 h; at 2 µM; stronger effect = higher value
# [2] = HepG2 cytotoxicity, primary screen, cytotoxicity control for P. falciparum antimalarial project, cell-based, ATP luminescence (AID 2303;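 active means inhibition above 50%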;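 further: 0% = DMSO wells and 100% = digitonin-killed cells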); conditions: HepG2 viability, 24-48 h, at 10 µM, stronger effect = higher value
# [3] = target: L-lactate dehydrogenase (Plasmodium falciparum (isolate CDC / Honduras)) (UniProt Q27743); experiment: PfLDH activity inhibition – cell lysate, 3D7 strain, counter-screen for P. falciparum growth inhibition project (AID 2304; call rule not given here;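 further: 0% = vehicle and 100% = reference inhibitor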); conditions: P. falciparum 3D7 crude extract, LDH APAD/NBT absorbance; at 2 µM; stronger effect = higher value
# [4] = inhibition of 3D7 malaria parasite growth – strain 3D7 (AID 2306; call rule not given here;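 further: 0% = DMSO wells and 100% = chloroquine plus artemisinin control wells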); conditions: P. falciparum 3D7 erythrocytic growth, LDH absorbance, 72 h; at 2 µM; stronger effect = higher value
# [5] = target: Plasmodium falciparum protein kinase 6 (PK6, PF3D7_1337100) (UniProt Q8IDW1); experiment: PfPK6 kinase inhibitors, biochemical, TCAMS library (AID 1159586; call rule not given here); conditions: recombinant PfPK6, Kinase-Glo ATP depletion luminescence
# [6] = target: Protein kinase 7 (PK7), Plasmodium falciparum 3D7 (PF3D7_0213400) (UniProt Q7YTF7); experiment: inhibition of Plasmodium PK7 catalytic activity – biochemical, TCAMS antimalarial set, Kinase-Glo luminescence (AID 1159587; call rule not given here); conditions: recombinant PfPK7, Kinase-Glo ATP depletion luminescence
# [7] = target: Calcium-dependent protein kinase 4 (Plasmodium falciparum (isolate 3D7)) (UniProt Q8IBS5); experiment: PfCDPK4 kinase inhibitors, biochemical, TCAMS library (AID 1159588; cut-off not given, nearly all actives have IC50 up to about 0.91 µM); conditions: recombinant PfCDPK4, Kinase-Glo ATP depletion luminescence
# [8] = viability rescue of complex I mutant cybrids, primary screen, cell-based, galactose medium, ATP luminescence (AID 1645843); conditions: complex I mutant cybrid cells, 72 h, stronger effect = higher value;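 further: positive z means more ATP and so rescue of galactose-driven cybrid death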
# [9] = tested on: Aerobactin synthetase IucA (Klebsiella pneumoniae); experiment: IucA aerobactin synthetase inhibitors, biochemical, Tocris library, absorbance (AID 1345561; call rule not given here;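 further: 100% = enzyme without compound and 0% = no enzyme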); conditions: purified IucA enzyme assay, absorbance (OD) read-out; stronger effect = lower value;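 tested at 8 µM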
# [10] = target: NAD(+) hydrolase SARM1 (Homo sapiens) (UniProt Q6SZW1); experiment: SARM1 TIR NADase inhibitors, cell lysate, NAD-Glo luminescence (AID 1508614;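 active means compound whose remaining NAD level is above about 45 nM, limit read from the data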); conditions: SAM-TIR HEK293T lysate NADase, at 1 µM, stronger effect = higher value
# [11] = tested on: Hepatitis C virus NS3 helicase; experiment: HCV NS3 helicase inhibitors, primary screen, biochemical, fluorescence polarization, LOPAC1280 library (AID 687035; in the data active means inhibition above about 37%); conditions: Purified HCV NS3 helicase, Cy5-dT15 ssDNA binding fluorescence polarization; stronger effect = higher value; concentration not given here
# [12] = Cy5 fluorescence quenching or enhancement artefacts, artefact control for HCV NS3 helicase inhibitor project, biochemical, LOPAC1280 (AID 687037; call rule not given here); conditions: Cy5-DNA-NS3h complex fluorescence interference counterscreen
# [13] = phospholipid biosynthesis inhibitors in animal cells, primary screen, cell-based, LOPAC library, screen 4 (AID 1347384; call rule not given here); conditions: phospholipid biosynthesis inhibition screen, at 10 µM
# [14] = survival rescue of mitochondrial mutant cells in low glucose, primary screen, MELAS cybrids, Rieske KO mouse fibroblasts, CellTiter-Glo (AID 1508586;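 active means mean z-score across replicates of 1.96 or higher in either the MELAS or the Rieske mutant cell line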;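 further: z relative to plate mean and SD of compound and empty wells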)
# [15] = polyglutamine-triggered caspase-3 activation inhibitors, cell-based (AID 1583); conditions: polyglutamine-induced caspase-3 activation, cell assay; stronger effect = higher value;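 tested at 10 µM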
# [16] = suppressors of polyQ aggregation in yeast, 75Q-TubU reporter (AID 1593); conditions: Yeast 75Q polyglutamine aggregation reporter
# [17] = growth inhibition of DIPG glioma cells, dose response, cell-based, SU-DIPG-XIII, MIPE4.0, CellTiter-Glo, qHTS (AID 1347061; cut-off not given, nearly all actives have AC50 up to about 37 µM;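 further: cells exposed to compound for 48 hours before readout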); conditions: SU-DIPG-XIII viability, CellTiter-Glo ATP luminescence
# [18] = growth inhibition of DIPG glioma cells, dose response, cell-based, JHH-DIPG-1, MIPE4.0, CellTiter-Glo, qHTS (AID 1347062; cut-off not given, nearly all actives have AC50 up to about 27 µM); conditions: JHH-DIPG-1 viability, CellTiter-Glo ATP luminescence
# [19] = growth inhibition of DIPG glioma cells, dose response, cell-based, SU-DIPG-IV, MIPE4.0, CellTiter-Glo, qHTS (AID 1347063; cut-off not given, nearly all actives have AC50 up to about 30 µM;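 further: compound exposure lasted 48 hours before the viability readout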); conditions: SU-DIPG-IV viability, CellTiter-Glo ATP luminescence
# [20] = modifiers of HSF1 nuclear foci, imaging, Selleck Cancer Library (AID 1347162; in the data active means plate-normalised HSF1 focus index below about 0.46); conditions: human cells, at 10 µM; SSMD: measured here: HSF1 foci SSMD mean; cell count: measured here: cell number; plate-normalised HSF1 focus index: stronger effect = lower value
# [21] = MELAS cybrid survival, CellTiter-Glo 48 h, stronger effect = higher value
# [22] = Rieske KO mouse fibroblast survival, CellTiter-Glo 72 h
# Chain of NAD(+) hydrolase SARM1 (Homo sapiens) (Q6SZW1 whole entry, looked up): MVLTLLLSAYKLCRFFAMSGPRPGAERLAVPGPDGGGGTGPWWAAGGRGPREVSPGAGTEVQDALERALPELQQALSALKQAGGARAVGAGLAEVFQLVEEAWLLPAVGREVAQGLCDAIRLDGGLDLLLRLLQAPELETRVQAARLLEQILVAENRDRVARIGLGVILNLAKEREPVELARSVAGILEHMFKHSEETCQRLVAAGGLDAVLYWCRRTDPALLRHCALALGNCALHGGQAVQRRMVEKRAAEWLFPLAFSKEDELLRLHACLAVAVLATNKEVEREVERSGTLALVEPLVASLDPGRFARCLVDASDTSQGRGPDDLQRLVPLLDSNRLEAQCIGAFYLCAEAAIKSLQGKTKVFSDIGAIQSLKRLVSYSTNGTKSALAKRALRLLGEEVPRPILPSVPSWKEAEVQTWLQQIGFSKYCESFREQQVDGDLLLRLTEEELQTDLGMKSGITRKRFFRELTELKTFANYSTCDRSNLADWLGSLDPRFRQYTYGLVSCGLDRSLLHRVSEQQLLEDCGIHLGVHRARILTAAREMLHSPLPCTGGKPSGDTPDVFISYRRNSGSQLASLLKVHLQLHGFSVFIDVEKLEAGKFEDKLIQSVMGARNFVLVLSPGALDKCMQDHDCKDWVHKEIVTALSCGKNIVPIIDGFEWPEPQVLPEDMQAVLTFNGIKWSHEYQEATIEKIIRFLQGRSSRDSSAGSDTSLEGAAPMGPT
# Chain of Calcium-dependent protein kinase 4 (Plasmodium falciparum (isolate 3D7)) (Q8IBS5 whole entry, looked up): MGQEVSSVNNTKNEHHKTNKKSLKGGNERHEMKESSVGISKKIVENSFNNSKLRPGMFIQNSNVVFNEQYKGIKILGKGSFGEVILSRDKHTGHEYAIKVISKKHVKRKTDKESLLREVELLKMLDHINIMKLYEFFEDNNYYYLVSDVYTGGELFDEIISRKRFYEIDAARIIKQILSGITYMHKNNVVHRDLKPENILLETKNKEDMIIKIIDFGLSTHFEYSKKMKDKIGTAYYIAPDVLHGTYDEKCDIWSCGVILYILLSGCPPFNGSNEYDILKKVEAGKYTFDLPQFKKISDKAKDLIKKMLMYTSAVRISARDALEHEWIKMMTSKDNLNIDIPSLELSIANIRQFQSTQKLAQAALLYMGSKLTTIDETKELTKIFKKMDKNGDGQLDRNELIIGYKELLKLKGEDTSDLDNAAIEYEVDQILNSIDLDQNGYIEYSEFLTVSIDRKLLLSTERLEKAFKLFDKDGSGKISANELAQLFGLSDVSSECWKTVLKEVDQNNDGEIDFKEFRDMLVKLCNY
# Chain of Protein kinase 7 (PK7), Plasmodium falciparum 3D7 (PF3D7_0213400) (Q7YTF7 1-343): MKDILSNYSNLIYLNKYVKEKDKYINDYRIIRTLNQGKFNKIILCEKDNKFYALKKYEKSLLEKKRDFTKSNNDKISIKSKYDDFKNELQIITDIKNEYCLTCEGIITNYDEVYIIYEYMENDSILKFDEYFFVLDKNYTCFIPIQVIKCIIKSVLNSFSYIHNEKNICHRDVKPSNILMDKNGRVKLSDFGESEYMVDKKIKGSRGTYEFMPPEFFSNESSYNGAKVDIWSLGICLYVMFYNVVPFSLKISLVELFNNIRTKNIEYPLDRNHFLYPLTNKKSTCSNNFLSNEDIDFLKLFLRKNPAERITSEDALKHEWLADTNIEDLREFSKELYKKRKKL
# Chain of L-lactate dehydrogenase (Plasmodium falciparum (isolate CDC / Honduras)) (Q27743 whole entry, looked up): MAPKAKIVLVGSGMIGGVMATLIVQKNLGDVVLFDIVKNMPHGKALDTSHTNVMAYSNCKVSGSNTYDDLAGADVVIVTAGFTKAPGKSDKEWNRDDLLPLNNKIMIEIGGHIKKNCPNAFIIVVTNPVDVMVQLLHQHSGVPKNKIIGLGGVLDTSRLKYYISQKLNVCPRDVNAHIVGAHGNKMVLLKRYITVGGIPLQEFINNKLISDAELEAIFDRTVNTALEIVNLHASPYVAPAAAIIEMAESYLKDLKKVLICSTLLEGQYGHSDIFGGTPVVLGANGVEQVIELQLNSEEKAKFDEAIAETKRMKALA
# Chain of Plasmodium falciparum protein kinase 6 (PK6, PF3D7_1337100) (Q8IDW1 1-305): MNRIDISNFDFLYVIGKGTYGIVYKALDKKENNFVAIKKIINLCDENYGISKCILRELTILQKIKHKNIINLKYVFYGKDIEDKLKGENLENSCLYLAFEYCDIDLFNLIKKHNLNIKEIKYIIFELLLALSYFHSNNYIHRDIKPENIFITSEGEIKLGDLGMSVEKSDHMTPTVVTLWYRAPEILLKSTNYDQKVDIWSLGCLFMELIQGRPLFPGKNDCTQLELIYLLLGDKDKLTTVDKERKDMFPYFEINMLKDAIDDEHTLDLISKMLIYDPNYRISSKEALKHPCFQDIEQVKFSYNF
compound,measurement,setting,value
Cc1c(C)c2c(c(C)c1O)CC[C@@](C)(C(=O)NC1CCC(CN3CCC(c4c[nH]c5ccccc45)CC3)CC1)O2 (some centres undefined),growth inhibition,[1],57% (active)
same,inhibition,[2],29% (inactive)
same,inhibition,[3],-2% (inactive)
same,growth inhibition,[4],92% (active)
same,outcome,[5],inactive
same,outcome,[6],inactive
same,outcome,[7],inactive
CCOC(=O)C1(c2ccccc2)CCN(CCC(C#N)(c2ccccc2)c2ccccc2)CC1,z-score,[8],-1.88 (inactive)
Cc1ncc2n1-c1ccc(Cl)cc1C(c1ccccc1F)=NC2,z-score,[8],0.59 (inactive)
CCCCC/C=C\C/C=C\C/C=C\C/C=C\CCCC(=O)Nc1ccc(O)cc1,remaining activity,[9],113% (inactive)
same,z-score,[8],-0.695 (inactive)
COc1ccc2[nH]cc(C3=CCNCC3)c2c1,remaining activity,[9],103% (inactive)
same,z-score,[8],-1.57 (inactive) and -0.95 (inactive)
Cc1nnc2n1-c1ccc(Cl)cc1C(c1ccccc1)=NC2,z-score,[8],0.965 (inactive)
Cc1ccc(-c2nc3ccc(C)cn3c2CC(=O)N(C)C)cc1,remaining NAD,[10],10 nM (inactive)
same,z-score,[8],1.03 (inactive)
c1cncc(C2CCCN2)c1 (centres undefined),z-score,[8],0.385 (inactive)
COC(=O)N1CCN(C(=O)Cc2ccc(Cl)c(Cl)c2)C(CN2CCCC2)C1 (centres undefined),inhibition,[11],-4% (inactive)
same,fluorescence ratio (interference),[12],1 (inactive)
same,outcome,[13],inactive
same,z-score,[8],-0.09 (inactive) and 0.285 (inactive)
O[C@@H]1CCCC[C@H]1N1CCC(c2ccccc2)CC1,remaining activity,[9],96.8% (inactive)
same,z-score,[14]; [21],-0.566 (inactive)
same,z-score,[14]; [22],-0.671
same,z-score,[8],-0.07 (inactive)
C[N+]1(C)CCN(c2ccccc2)CC1,inhibition,[11],-1% (inactive)
same,fluorescence ratio (interference),[12],1 (inactive)
same,outcome,[13],inactive
same,z-score,[8],0.43 (inactive) and 1.15 (inactive)
Clc1ccc(CON=C(Cn2ccnc2)c2ccc(Cl)cc2Cl)c(Cl)c1,z-score,[8],-1.88 (inactive)
O=C1Nc2ccc(Cl)cc2C(c2ccccc2Cl)=NC1O (centres undefined),inhibition,[15],-16.4%
same,score,[16],0.78
same,z-score,[8],0.845 (inactive)
CC12CCC(=O)C=C1CCC1C2CCC2(C)C(O)CCC12 (centres undefined),z-score,[8],-0.235 (inactive)
CC(C)[C@]12O[C@H]1[C@@H]1O[C@]13[C@]1(O[C@H]1C[C@H]1C4=C(CC[C@@]13C)C(=O)OC4)[C@@H]2O,outcome,[17],inactive
same,outcome,[18],inactive
same,outcome,[19],inactive
same,SSMD,[20],-5.07
same,cell count,[20],6670
same,plate-normalised HSF1 focus index,[20],0.769 (inactive)
CN=C1CN(O)C(c2ccccc2)=c2cc(Cl)ccc2=N1,inhibition,[15],6.92%
same,score,[16],1.19
same,z-score,[8],0.34 (inactive)
O=C1CN=C(c2ccccc2)c2cc([N+](=O)[O-])ccc2N1,z-score,[8],1.3 (inactive)
C[C@]12CC[C@H]3[C@@H](CCC4=CC(=O)CC[C@@H]43)[C@@H]1CC[C@@H]2O,z-score,[14]; [21],0.634 (inactive)
same,z-score,[14]; [22],0.271
c1ccc(Cn2ccnc2)cc1,z-score,[8],0.075 (inactive)
CC[C@@H]1/C=C/C=C/C[C@H](C)[C@@H](O)[C@](C)(O)C(=O)[C@H](C)[C@@H](O)[C@H](C)C(=O)[C@H](C)[C@@H](O)[C@H](C)/C=C/C(=O)O[C@H]2[C@@H](C)[C@@H](CC1)O[C@@]1(CC[C@@H](C)[C@@H](C[C@H](C)O)O1)[C@@H]2C,inhibition,[15],-0.04%
same,score,[16],-0.11
CCCCCCCCCOc1ccc2[nH]cc(CCN)c2c1,z-score,[8],-1.44 (inactive)
NCCc1ccccn1,remaining activity,[9],108% (inactive)
same,z-score,[8],0.8 (inactive) and -0.145 (inactive)
CCN(C(C)=O)c1cccc(-c2ccnc3c(C#N)cnn23)c1,z-score,[14]; [21],0.804 (inactive)
same,z-score,[14]; [22],0.277
same,remaining NAD,[10],10 nM (inactive)
same,z-score,[8],0.945 (inactive)
C[C@]12CCC(=O)C=C1CC[C@@H]1[C@@H]2CC[C@@]2(C)[C@H]1CC[C@]2(C)O,outcome,[17],inactive
same,outcome,[18],inactive
NC(=NCc1ccc(Cl)cc1)SCCCc1cnc[nH]1,remaining activity,[9],102% (inactive)
same,z-score,[8],-1.21 (inactive) and 0.08 (inactive)
C[C@]12CC(=CO)C(=O)C[C@@H]1CC[C@@H]1[C@@H]2CC[C@@]2(C)[C@H]1CC[C@]2(C)O,z-score,[14]; [21],0.172 (inactive)
same,z-score,[14]; [22],0.741
COc1ccc(CCN)cc1OC,z-score,[14]; [21],0.19 (inactive)
same,z-score,[14]; [22],0.0302
same,z-score,[8],0.46 (inactive)
Oc1cc2c(cc1O)[C@H]1c3ccccc3CN[C@@H]1CC2,remaining activity,[9],97.5% (inactive)
same,z-score,[8],-1.23 (inactive)
CC[C@@H](C(N)=O)N1CCCC1=O,inhibition,[11],-4% (inactive)
same,fluorescence ratio (interference),[12],1 (inactive)
same,outcome,[17],inactive
same,outcome,[18],inactive
same,outcome,[19],inactive
same,outcome,[13],inactive
same,z-score,[14]; [21],-0.985 (inactive) and 0.498 (inactive)
same,z-score,[14]; [22],0.204 and -0.0344
same,z-score,[8],0.685 (inactive) and 0.535 (inactive)
CN1C(=O)CN=C(c2ccccc2)c2cc(Cl)ccc21,inhibition,[15],-7.18%
same,score,[16],0.95
same,z-score,[8],1.09 (inactive)
